Measured values as given in publication PMC7826789 (International Journal of Molecular Sciences, 2021).

System: ITK
Conditions: Compound Concentration (nM):1000
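Note: KINOMEscan scanMAX binding as percent activity remaining versus control; lower means stronger binding.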

Percent Control, inactive:
COc1ccc2c(-c3ccnc(Nc4cccc(OC(F)(F)F)c4)n3)cnn2n1 [GW810372X] 100%
CCS(=O)(=O)c1ccc(OC)c(Nc2ncc(-c3cccc(OC)c3)o2)c1 [GW580509X] 100%
CC1=C(C(=O)Nc2ccc3[nH]ncc3c2)C(c2ccc3ccccc3c2)CC(=O)N1 (stereo not shown) [GSK270822A] 75%
COc1cccc(-c2c[nH]c3c(N/N=C/c4ccncc4)ncnc23)c1 [GW814408X] 96%
Cl.O=C(Nc1ccc(Oc2ccc3[nH]c(NC(=O)c4ccco4)nc3c2)cc1)Nc1cc(C(F)(F)F)ccc1F [GW683134A] 97%
COC(=O)Nc1nc2ccc(Oc3ccc(NC(=O)Nc4cc(C(F)(F)F)ccc4F)cc3)cc2s1.Cl [GW693917A] 74%
COc1cc(N2CCN(C(C)C)CC2)ccc1Nc1nc(Nc2ccc(F)cc2C(=O)NC[C@@H](O)CO)c2cc[nH]c2n1 [GSK1392956A] 100%
COc1cc2ncn(-c3cc(O[C@H](C)c4ccccc4Cl)c(C(N)=O)s3)c2cc1OC [GSK237701A] 82%
Cl.c1ccc(Cc2nc3ccc(Nc4ncnc5ccccc45)cc3[nH]2)cc1 [GR269666A] 100%
COc1cc(C)c(N(C)C(=O)CN(C)C)cc1Nc1nc(Nc2cccc(F)c2C(N)=O)c2cc[nH]c2n1 [GSK2219385] 99%
NS(=O)(=O)c1ccc(N/N=C2\C(=O)Nc3ccc(C(=O)NCCc4c[nH]cn4)cc32)cc1 [GW300660X] 100%
CCS(=O)(=O)c1ccc(OC)c(Nc2ncc(-c3cccc(F)c3)o2)c1 [GW621970X] 100%
CN(C)CCNC(=O)Nc1ccc(N(C)c2ccnc(Nc3ccc(CS(C)(=O)=O)cc3)n2)cc1.Cl [GW830900A] 83%
